# Positions count from the first letter of the chain named.
# How the values were obtained:
# Experiment in all cases: yeast three-hybrid, YBZ-1, SC-Leu-His + 0.5 mM 3-AT, 4 days
# Conditions in all cases: tags: N-Gal4 AD-HA kept; label: inside an RPR1-promoter hybrid RNA with tandem MS2 sites; ssRNA
# PUM1 PUF domain R1-KTS = PUM1 PUF domain R1-KTS (Homo sapiens, UniProt Q14671 828-1176, S863K;R864T;Q867S)
# Outline: (§1)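 Sequencing with Illumina followed PCR amplification of the repeat regions from transformants grown four days on SC-Leu (input) or SC-Leu-His + 0.5 mM 3-AT (selection). The transformants were strain YBZ-1 with a LexA–MS2 coat fusion and a HIS3 reporter, carrying Pumilio-1 PUF domain libraries and matching RNA elements. The interaction score is the log change in variant frequency from input to selection, computed in log2 with a pseudocount of 1 for absent variants.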
# PUM1 PUF domain R5-NSV = PUM1 PUF domain R5-NSV (Homo sapiens, UniProt Q14671 828-1176, C1007N;R1008S;Q1011V)
# Outline: as §1
# PUM1 PUF domain R5-KLE = PUM1 PUF domain R5-KLE (Homo sapiens, UniProt Q14671 828-1176, C1007K;R1008L;Q1011E)
# Outline: as §1
# PUM1 PUF domain R8-SHR = PUM1 PUF domain R8-SHR (Homo sapiens, UniProt Q14671 828-1176, N1122S;Y1123H;Q1126R)
# Outline: as §1
# PUM1 PUF domain R3-RAT = PUM1 PUF domain R3-RAT (Homo sapiens, UniProt Q14671 828-1176, C935R;R936A;Q939T)
# Outline: as §1
# PUM1 PUF domain R5-DCR = PUM1 PUF domain R5-DCR (Homo sapiens, UniProt Q14671 828-1176, C1007D;R1008C;Q1011R)
# Outline: as §1
# PUM1 PUF domain R6-CFF = biological target: T1, PUM1 PUF domain R6-CFF (Homo sapiens, UniProt Q14671 828-1176, N1043C;Y1044F;Q1047F)
# T1 sequence: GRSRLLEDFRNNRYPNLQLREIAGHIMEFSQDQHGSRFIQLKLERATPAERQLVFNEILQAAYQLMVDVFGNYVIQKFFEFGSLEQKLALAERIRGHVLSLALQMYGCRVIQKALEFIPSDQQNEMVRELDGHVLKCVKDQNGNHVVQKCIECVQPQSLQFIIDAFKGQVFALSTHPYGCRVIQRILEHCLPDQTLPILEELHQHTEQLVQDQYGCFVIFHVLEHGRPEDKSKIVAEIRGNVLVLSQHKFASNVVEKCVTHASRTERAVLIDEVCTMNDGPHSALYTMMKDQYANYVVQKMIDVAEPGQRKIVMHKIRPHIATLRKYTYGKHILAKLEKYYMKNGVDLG
# Outline: as §1
# PUM1 PUF domain R2-NFP = PUM1 PUF domain R2-NFP (Homo sapiens, UniProt Q14671 828-1176, Y900F;Q903P)
# Outline: as §1
# PUM1 PUF domain R5-SRT = PUM1 PUF domain R5-SRT (Homo sapiens, UniProt Q14671 828-1176, C1007S;Q1011T)
# Outline: as §1
# PUM1 PUF domain R6-NYW = biological target: T2, PUM1 PUF domain R6-NYW (Homo sapiens, UniProt Q14671 828-1176, Q1047W)
# T2 sequence: T1 sequence with C216N, F217Y, F220W
# Outline: as §1
sequence,measurement,setting,value
GGCUAGAACUAGUGGAUCCCCCGGCGCCCGGCGGCUCGAGCCCGGGUAAGUGUAAAUCGUCUGCAUGCCGCCGGGCGCCAUGCCUGCAGGUCGACUCUAGAAAACAUG,binding signal,PUM1 PUF domain R1-KTS,4.91 log2 enrichment (interaction score)
GGCUAGAACUAGUGGAUCCCCCGGCGCCCGGCGGCUCGAGCCCGGGUAAGUGUUAAUAGUCUGCAUGCCGCCGGGCGCCAUGCCUGCAGGUCGACUCUAGAAAACAUG,binding signal,PUM1 PUF domain R5-NSV,2.21 log2 enrichment (interaction score)
same,binding signal,PUM1 PUF domain R5-KLE,2.51 log2 enrichment (interaction score)
GGCUAGAACUAGUGGAUCCCCCGGCGCCCGGCGGCUCGAGCCCGGGUAAGCGUAAAUAGUCUGCAUGCCGCCGGGCGCCAUGCCUGCAGGUCGACUCUAGAAAACAUG,binding signal,PUM1 PUF domain R8-SHR,3.61 log2 enrichment (interaction score)
GGCUAGAACUAGUGGAUCCCCCGGCGCCCGGCGGCUCGAGCCCGGGUAAGUGUAAUUAGUCUGCAUGCCGCCGGGCGCCAUGCCUGCAGGUCGACUCUAGAAAACAUG,binding signal,PUM1 PUF domain R3-RAT,3.26 log2 enrichment (interaction score)
GGCUAGAACUAGUGGAUCCCCCGGCGCCCGGCGGCUCGAGCCCGGGUAAGUGUCAAUAGUCUGCAUGCCGCCGGGCGCCAUGCCUGCAGGUCGACUCUAGAAAACAUG,binding signal,PUM1 PUF domain R5-DCR,2.94 log2 enrichment (interaction score)
same,binding signal,PUM1 PUF domain R5-KLE,5.37 log2 enrichment (interaction score)
GGCUAGAACUAGUGGAUCCCCCGGCGCCCGGCGGCUCGAGCCCGGGUAAGUGUAAAUAGUCUGCAUGCCGCCGGGCGCCAUGCCUGCAGGUCGACUCUAGAAAACAUG,binding signal,PUM1 PUF domain R6-CFF,4.85 log2 enrichment (interaction score)
same,binding signal,PUM1 PUF domain R8-SHR,4.08 log2 enrichment (interaction score)
same,binding signal,PUM1 PUF domain R2-NFP,2.11 log2 enrichment (interaction score)
same,binding signal,PUM1 PUF domain R5-SRT,3.34 log2 enrichment (interaction score)
same,binding signal,PUM1 PUF domain R6-NYW,2.24 log2 enrichment (interaction score)
GGCUAGAACUAGUGGAUCCCCCGGCGCCCGGCGGCUCGAGCCCGGGUAAGUGUGAAUAGUCUGCAUGCCGCCGGGCGCCAUGCCUGCAGGUCGACUCUAGAAAACAUG,binding signal,PUM1 PUF domain R5-NSV,0.18 log2 enrichment (interaction score)
